Values joined by “and” are separate entries in the source; they are usually repeats but may differ in a detail not shown here. Equal values may be shown once. Results filed as inconclusive are left out. Entries that show only a call come without a potency. Some compounds were tested as several samples or in several runs, with calls that do not always agree. Active and inactive are the calls of the source. Unless noted, calls come from the whole dose curve.
Experiments:
[1] = Nuclear factor erythroid 2-related factor 2/antioxidant responsive element (Nrf2/ARE) small molecule agonists: qHTS cell viability counter screen in human keratinocytes (AID 1919968; active = well fitted curve in the direction sought with a large enough effect in the repeat runs; an effect the other way counts as inactive or inconclusive; note: nearly all actives have a fitted effect of over 55% in size)
Summary of the method: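 KeratinoSens cells (HaCaT keratinocytes stably carrying an ARE-luciferase reporter) were seeded at 1,500 cells/well and rested 5 h at 37 C/5% CO2. They were then exposed to compounds in DMSO for 23 h. Viability was read by CellTiter-Fluor fluorescence after 1 h.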

[2] = Nuclear factor erythroid 2-related factor 2/antioxidant responsive element (Nrf2/ARE) small molecule agonists: luciferase reporter gene qHTS assay in human keratinocytes (AID 1919969); note: nearly all actives have a fitted effect of over 35% in size; note: potency is the fitted concentration of half-maximal effect
[3] = molecular target: Gonadotropin-releasing hormone receptor (Homo sapiens) (UniProt P30968); assay: Human gonadotropin-releasing hormone receptor (GnRHR) small molecule agonists, calcium flux assay in GnRHR-HEK293 cells (AID 1920063); note: nearly all actives have a fitted effect of over 35% in size
Gonadotropin-releasing hormone receptor (Homo sapiens), sequence (P30968 whole entry, looked up): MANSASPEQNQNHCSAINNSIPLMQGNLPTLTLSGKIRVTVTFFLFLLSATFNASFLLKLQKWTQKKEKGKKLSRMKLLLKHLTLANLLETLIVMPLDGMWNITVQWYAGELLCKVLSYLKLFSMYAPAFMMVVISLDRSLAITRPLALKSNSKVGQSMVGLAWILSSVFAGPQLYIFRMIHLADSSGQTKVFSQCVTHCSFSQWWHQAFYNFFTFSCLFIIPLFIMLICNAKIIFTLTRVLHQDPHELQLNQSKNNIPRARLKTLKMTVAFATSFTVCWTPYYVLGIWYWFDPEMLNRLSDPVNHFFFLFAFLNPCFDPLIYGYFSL
Summary of the method: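 HEK293 cells stably expressing human GnRHR were plated 18 h at 37 °C, loaded with calcium dye 1 h at 37 °C, then given compound in agonist mode; fluorescence (Ex/Em 480/540) read kinetically for 3 min at 1 s intervals.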

[4] = molecular target: KiSS-1 receptor (Homo sapiens) (UniProt Q969F8); assay: Human kisspeptin (KISS1R) small molecule agonists, calcium flux assay in KISS1R-HEK293 cells (AID 1920064; active = well fitted curve in the direction sought with a large enough effect in the repeat runs; an effect the other way counts as inactive or inconclusive)
KiSS-1 receptor (Homo sapiens), sequence (Q969F8 whole entry, looked up): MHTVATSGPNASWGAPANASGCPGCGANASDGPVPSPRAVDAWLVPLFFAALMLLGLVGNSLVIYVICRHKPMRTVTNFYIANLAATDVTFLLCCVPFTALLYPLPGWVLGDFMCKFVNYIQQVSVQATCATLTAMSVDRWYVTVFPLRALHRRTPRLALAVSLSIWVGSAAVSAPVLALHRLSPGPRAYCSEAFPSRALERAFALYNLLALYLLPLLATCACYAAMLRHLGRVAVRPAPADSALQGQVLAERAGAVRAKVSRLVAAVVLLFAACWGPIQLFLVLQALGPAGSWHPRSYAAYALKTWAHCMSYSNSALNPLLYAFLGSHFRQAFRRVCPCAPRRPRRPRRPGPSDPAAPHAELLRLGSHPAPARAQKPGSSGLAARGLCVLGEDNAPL
Summary of the method: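 HEK293 cells stably expressing human KISS1R were plated 18 h at 37 °C, loaded with calcium dye for 1 h at 37 °C, then given compound by pin tool. Fluorescence (Ex/Em 480/540) was read kinetically for 3 min.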

[5] = G protein-coupled receptor (GPCR) small molecule agonists, calcium flux assay: HEK293 wild type cell line counter screen (AID 1920065)
Summary of the method: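 Cells were plated and cultured 18 h at 37 C/5% CO2, then loaded with calcium dye for 1 h at 37 C. Compounds in DMSO were pin-transferred in agonist mode, and fluorescence (Ex/Em 480/540) was read kinetically for 3 min at 1 s intervals.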

[6] = p53 small molecule agonists, cell-based qHTS assay with human liver microsomes (AID 1963577);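 note: p53 response element beta-lactamase reporter cells with liver microsomes plus NADPH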
Summary of the method: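 Steps: plate p53RE-bla cells, incubate 5 h at 37 C; add compound in DMSO; add microsomes (0.5 mg/mL final) and NADPH (0.5 mg/mL final); incubate 16 h at 37 C; add LiveBLAzer, 2 h RT; read fluorescence.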

[7] = p53 small molecule agonists, cell-based qHTS assay with rat liver microsomes (AID 1963578)
Summary of the method: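 Metabolic activation is supplied by rat liver microsomes with NADPH (each 0.5 mg/mL final). p53RE-bla cells incubate with compound 16 h at 37 C; reporter activity is measured by LiveBLAzer fluorescence.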

[8] = p53 small molecule agonists, cell-based qHTS assay with human liver microsomes: qHTS cell viability counter screen (AID 1963579); note: nearly all actives have a fitted effect of over 45% in size
Summary of the method: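 After the 460/530 nm beta-lactamase read, CellTiter-Glo was added to the same wells and luminescence measured after 30 min at room temperature, giving viability of p53RE-bla cells treated 16 h with compounds plus microsomes and NADPH.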

[9] = p53 small molecule agonists, cell-based qHTS assay with rat liver microsomes: qHTS cell viability counter screen (AID 1963580); note: nearly all actives have a fitted effect of over 45% in size
Summary of the method: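 HCT-116 p53RE-bla, 4,000 cells/well, 5 h pre-incubation; cpd + rat liver microsomes 0.5 mg/mL + NADPH 0.5 mg/mL (final); 16 h, 37 C; CellTiter-Glo, 30 min RT; luminescence.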

[10] = p53 small molecule agonists, cell-based qHTS assay: qHTS cell viability counter screen (AID 1963581); note: nearly all actives have a fitted effect of over 45% in size
Summary of the method: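 p53RE-bla HCT-116 cells were exposed to compounds for 16 h at 37 C; after the beta-lactamase FRET read in the same wells, CellTiter-Glo was added and luminescence (intracellular ATP) read after 30 min at room temperature.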

[11] = p53 small molecule agonists, cell-based qHTS assay (AID 1963582; active = well fitted activation curve with a large enough effect in the signal ratio in the repeat runs, not every such curve was filed as active; the % refers to the signal ratio)
Summary of the method: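 p53RE-bla beta-lactamase reporter cells rested 5 h at 37 C/5% CO2, then received compounds in DMSO by pin transfer and were incubated 16 h at 37 C. LiveBLAzer B/G FRET substrate was loaded for 2 h at room temperature before fluorescence reading.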

[12] = molecular target: 5-hydroxytryptamine receptor 2A (Homo sapiens) (UniProt P28223); assay: 5-hydroxytryptamine receptor 2A (HTR2A) small molecule antagonists, cell-based qHTS assay (AID 1963586); note: nearly all actives have a fitted effect of over 45% in size
5-hydroxytryptamine receptor 2A (Homo sapiens), sequence (P28223 whole entry, looked up): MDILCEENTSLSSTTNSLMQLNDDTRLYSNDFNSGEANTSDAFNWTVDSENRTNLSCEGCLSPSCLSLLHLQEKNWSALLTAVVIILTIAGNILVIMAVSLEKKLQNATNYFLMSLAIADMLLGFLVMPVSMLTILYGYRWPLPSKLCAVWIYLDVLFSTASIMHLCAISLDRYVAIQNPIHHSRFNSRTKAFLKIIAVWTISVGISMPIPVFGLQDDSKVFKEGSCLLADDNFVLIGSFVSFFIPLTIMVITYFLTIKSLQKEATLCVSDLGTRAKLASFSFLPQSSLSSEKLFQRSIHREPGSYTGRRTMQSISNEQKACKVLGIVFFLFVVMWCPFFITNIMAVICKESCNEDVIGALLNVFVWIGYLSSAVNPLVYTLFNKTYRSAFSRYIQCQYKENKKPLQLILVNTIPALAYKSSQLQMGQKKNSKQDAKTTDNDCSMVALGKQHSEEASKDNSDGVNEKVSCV
Summary of the method: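 Antagonist-mode intracellular calcium assay: DOI (4 nM) added after 5 min compound pre-incubation at room temperature to dye-loaded HTR2A-CHO cells. Fluorescence followed for 3 min, sampled every second.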

[13] = molecular target: 5-hydroxytryptamine receptor 2A (Homo sapiens) (UniProt P28223); assay: 5-hydroxytryptamine receptor 2A (HTR2A) small molecule agonists, cell-based qHTS assay (AID 1963587); note: nearly all actives have a fitted effect of over 30% in size
Summary of the method: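 Kinetic calcium-flux fluorescence (2 min, 1 sec intervals) after compound addition in agonist mode. HTR2A-CHO cells were cultured 18 h, then dye-loaded 1 h at 37 C.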

[14] = molecular target: Muscarinic acetylcholine receptor M1 (Homo sapiens) (UniProt P11229); assay: Cholinergic receptor muscarinic 1 (CHRM1) small molecule antagonists, cell-based qHTS assay (AID 1963588); note: nearly all actives have a fitted effect of over 40% in size; note: potency is the fitted concentration of half-maximal effect
Muscarinic acetylcholine receptor M1 (Homo sapiens), sequence (P11229 whole entry, looked up): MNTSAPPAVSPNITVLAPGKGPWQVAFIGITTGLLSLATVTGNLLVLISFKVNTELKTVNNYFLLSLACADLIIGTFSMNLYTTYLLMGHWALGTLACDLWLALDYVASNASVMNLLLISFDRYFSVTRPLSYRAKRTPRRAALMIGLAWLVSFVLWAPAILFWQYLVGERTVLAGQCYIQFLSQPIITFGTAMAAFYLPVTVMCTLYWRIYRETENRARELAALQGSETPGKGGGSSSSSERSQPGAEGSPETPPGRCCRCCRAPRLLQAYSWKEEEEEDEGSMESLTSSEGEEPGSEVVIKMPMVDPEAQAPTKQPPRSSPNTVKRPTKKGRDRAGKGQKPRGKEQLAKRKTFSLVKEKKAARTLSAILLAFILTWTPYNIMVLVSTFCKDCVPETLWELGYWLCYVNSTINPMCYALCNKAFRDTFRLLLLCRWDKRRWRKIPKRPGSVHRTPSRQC
Summary of the method: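 CHRM1-CHO calcium-flux assay, antagonist mode. Cells were seeded 18 h, dye-loaded 1 h at 37 C and given compound for 5 min at RT, then acetylcholine was added at 50nM. FDSS fluorescence was read 3 min; 15 concentrations, three runs.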

[15] = molecular target: Muscarinic acetylcholine receptor M1 (Homo sapiens) (UniProt P11229); assay: Cholinergic receptor muscarinic 1 (CHRM1) small molecule agonists, cell-based qHTS assay (AID 1963589); note: nearly all actives have a fitted effect of over 35% in size
Summary of the method: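 CHO cells stably expressing human CHRM1, seeded 18 h at 37 C/5% CO2, dye-loaded 1 h at 37 C, then given compound in agonist mode; intracellular calcium fluorescence read kinetically at 1 s intervals. Fifteen concentrations, three independent runs.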

[16] = cAMP Responsive Elements (CRE) small molecule agonists, cell-based qHTS assay (AID 1963590)
Summary of the method: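 CRE-bla HEK 293T cells in DMEM with 10% dialyzed FBS, NEAA, pyruvate and 25 mM HEPES were plated 18 h at 37 C/5% CO2, then exposed to compounds in DMSO for 3 h before LiveBLAzer B/G FRET substrate addition.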

[17] = cAMP Responsive Elements (CRE) small molecule antagonists, cell-based qHTS assay (AID 1963591; active = well fitted inhibition curve with a large enough effect in the signal ratio in the repeat runs, not every such curve was filed as active; the % refers to the signal ratio)
Summary of the method: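 CRE-bla HEK293T cells were plated 18 h at 37 °C/5% CO2, pinned with compound in DMSO, then stimulated with NKH477 at 0.25 uM final for 3 h. LiveBLAzer B/G FRET substrate was added and plates incubated 2 h at room temperature.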

[18] = molecular target: Beta-2 adrenergic receptor (Homo sapiens) (UniProt P07550); assay: Adrenergic beta2 receptor (ADRB2) small molecule antagonists, cell-based qHTS assay (AID 1963592); note: series mostly up to about 92 µM; nearly all actives have a fitted effect of over 50% in size
Beta-2 adrenergic receptor (Homo sapiens), sequence (P07550 whole entry, looked up): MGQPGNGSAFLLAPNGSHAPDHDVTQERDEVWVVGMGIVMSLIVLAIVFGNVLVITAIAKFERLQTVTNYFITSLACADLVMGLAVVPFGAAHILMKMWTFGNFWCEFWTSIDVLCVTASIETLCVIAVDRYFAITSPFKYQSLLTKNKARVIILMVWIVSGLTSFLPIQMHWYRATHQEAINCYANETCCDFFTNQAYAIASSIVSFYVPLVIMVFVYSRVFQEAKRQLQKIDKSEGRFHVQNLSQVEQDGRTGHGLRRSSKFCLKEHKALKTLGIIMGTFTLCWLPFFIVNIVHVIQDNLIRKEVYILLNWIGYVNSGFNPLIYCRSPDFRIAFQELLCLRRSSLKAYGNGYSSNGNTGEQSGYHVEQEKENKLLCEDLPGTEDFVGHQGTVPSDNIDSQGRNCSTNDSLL
Summary of the method: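 Cells (CHO, stable ADRB2 overexpression) incubated 18-20hr at 37C; compounds added from DMSO; agonist mix (1nM isoproterenol, 100uM IBMX, 25uM Ro-20-1724) added; 0.5hr RT; d2-cAMP and anti-cAMP-cryptate added; 1hr RT; 665/615 nm read.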

[19] = molecular target: D(2) dopamine receptor (Homo sapiens) (UniProt P14416); assay: Dopamine D2 receptor (DRD2) small molecule agonists, cell-based qHTS assay (AID 1963594); note: nearly all actives have a fitted effect of over 35% in size
D(2) dopamine receptor (Homo sapiens), sequence (P14416 whole entry, looked up): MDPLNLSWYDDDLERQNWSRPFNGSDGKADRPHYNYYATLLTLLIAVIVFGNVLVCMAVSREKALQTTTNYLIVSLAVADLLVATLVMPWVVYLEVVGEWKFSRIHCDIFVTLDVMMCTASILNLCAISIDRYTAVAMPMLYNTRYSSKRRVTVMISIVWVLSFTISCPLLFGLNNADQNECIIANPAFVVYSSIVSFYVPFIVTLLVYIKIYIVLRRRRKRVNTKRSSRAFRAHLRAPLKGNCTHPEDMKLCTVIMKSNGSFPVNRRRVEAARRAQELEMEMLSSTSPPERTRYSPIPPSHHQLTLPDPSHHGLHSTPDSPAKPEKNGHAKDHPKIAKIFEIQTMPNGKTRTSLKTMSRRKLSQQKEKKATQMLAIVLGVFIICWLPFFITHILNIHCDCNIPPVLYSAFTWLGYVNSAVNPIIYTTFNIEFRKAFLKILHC
Summary of the method: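 cAMP accumulation in DRD2-HEK293 cells measured by HTRF after 1 h detection; compounds added 10 min before NKH477 (200nM […]) forskolin-analogue stimulation, 30 min at room temperature, with Ro20-1724 present at 0.1 mM final.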

[20] = molecular target: D(2) dopamine receptor (Homo sapiens) (UniProt P14416); assay: Dopamine D2 receptor (DRD2) small molecule antagonists, cell-based qHTS assay (AID 1963595; active = well fitted inhibition curve with a large enough effect in the signal ratio in the repeat runs, with a control signal flat; the % refers to the signal ratio)
Summary of the method: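 Readout: HTRF cAMP, cAMP-d2 competing with cellular cAMP for anti-cAMP cryptate, read after 1 h. Cells: DRD2-HEK293. Conditions: 0.1 mM Ro20-1724, 12 nM quinpirole, 200 nM NKH477, 30 min RT.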

Structure (SMILES)	Potency [1]	Potency [2]	Potency [3]	Potency [4]	Potency [5]	Potency [6]	Potency [7]	Potency [8]	Potency [9]	Potency [10]	Potency [11]	Potency [12]	Potency [13]	Potency [14]	Potency [15]	Potency [16]	Potency [17]	Potency [18]	Potency [19]	Potency [20]
COCCOC(=O)c1ccccc1C(=O)OCCOC	inactive	inactive	inactive	inactive	inactive	inactive	inactive	inactive	inactive	inactive	inactive	inactive	inactive	inactive	inactive	inactive	inactive	inactive	inactive	inactive
c1ccc2c(c1)[nH]c1ccccc12	inactive	inactive	inactive	inactive	inactive	inactive	inactive	inactive	inactive	inactive	inactive	inactive	inactive	inactive	inactive	inactive	inactive	inactive	inactive	inactive
C=C(C)C(=O)Nc1ccc(Cl)c(Cl)c1	inactive	55 µM (active) and 43.1 µM (active)	inactive	inactive	inactive	inactive	inactive	inactive	inactive	inactive	inactive	inactive	inactive	inactive	inactive	inactive	inactive	inactive	inactive	inactive
CC(O)COCC(C)O (stereo not given)	inactive	inactive	inactive	inactive	inactive	inactive	inactive	inactive	inactive	inactive	inactive	inactive	inactive	inactive	inactive	inactive	inactive	inactive	inactive	inactive
CC(C)(C)c1cccc(C(C)(C)C)c1O	inactive	inactive	inactive	inactive	inactive	inactive	inactive	inactive	inactive	inactive	inactive	inactive	inactive	231 nM (active) and inactive	inactive	inactive	inactive	inactive	inactive	inactive
O=C=NCCCCCCN=C=O	inactive	inactive	inactive	inactive	inactive	inactive	inactive	inactive	inactive	inactive	inactive	inactive	inactive	inactive and 27 µM (active)	inactive	inactive	inactive	inactive		inactive
CC(=O)c1ccc(S(=O)(=O)NC(=O)NC2CCCCC2)cc1	inactive	inactive	inactive	inactive	inactive	inactive	inactive	inactive	inactive	inactive	inactive	inactive	inactive	inactive	inactive	inactive	inactive	inactive	inactive	inactive
O=C(Cl)c1cccc(C(=O)Cl)c1	inactive	inactive	inactive	inactive	inactive	inactive	inactive	inactive	inactive	inactive	inactive	inactive	inactive	inactive	inactive	inactive	inactive	inactive	inactive	inactive
Cc1cccc([N+](=O)[O-])c1C	inactive	inactive	inactive	inactive	inactive	inactive	inactive	inactive	inactive	inactive	inactive	inactive	inactive	inactive	inactive	inactive	inactive	inactive	inactive	
Clc1ccc(Cl)c(Cl)c1Cl	inactive	inactive	inactive	inactive	inactive	inactive	inactive	inactive	inactive	inactive	inactive	inactive	inactive	inactive	inactive	inactive	inactive	inactive	inactive	inactive
COC(=O)c1ccccc1	inactive	inactive	inactive	inactive	inactive	inactive	inactive	inactive	inactive	inactive	inactive	inactive	inactive	inactive	inactive	inactive	inactive	inactive		inactive
O=C1CCCCCN1	inactive	inactive	inactive	inactive	inactive	inactive	inactive	inactive	inactive	inactive	inactive	inactive	inactive	inactive	inactive	inactive	inactive	inactive	inactive	
CCO[Si](CCCN)(OCC)OCC	inactive	inactive	inactive	inactive	inactive	inactive	inactive	inactive	inactive	inactive	inactive	inactive	inactive	inactive	inactive	inactive	inactive	inactive	inactive	inactive
C=C1C2CCC(C2)C1(C)C (stereo not given)	inactive	inactive	inactive	inactive	inactive	inactive	inactive	inactive	inactive	inactive	inactive	inactive	inactive	inactive	inactive	inactive	inactive	inactive	inactive	inactive
Cc1ccc(O)cc1	inactive	inactive	inactive	inactive	inactive	inactive	inactive	inactive	inactive	inactive	inactive	inactive	inactive	inactive	inactive	inactive	inactive	inactive		inactive

Reference: PubChem BioAssay (Tox21)
